Screens (PubChem)
Only a selection was taken, and hits are over-represented in it overall.
CapD inh = Bacillus anthracis CapD inhibitors, primary screen, biochemical, fluorescence intensity; purified CapD enzyme, fluorescence intensity read-out; stronger effect = lower value; z-score (no concentration beside the values); 140,000 tested, 0.23% active; AID 492967, 2010; CapD gamma-glutamyltranspeptidase (Bacillus anthracis Ames Ancestor); in the data active = z-score mostly below about -2.9, no sharp cut-off; inactive = mostly above about -1.9
Numbers stand for hits; n = inactive.

SMILES	CapD inh
O=C(O)c1cccc(-c2ccc(/C=C3/SC(=O)N(c4ccccc4)C3=O)o2)c1	n
CC(=O)Oc1ccc(C2Nc3ccc(C(=O)O)cc3C3C=CCC32)c(OC(C)=O)c1 (stereo not drawn)	-4.4
CCCc1cc2ccccc2o1	n
CSc1nc2c(cnn2-c2ccc(C)cc2)c(=O)[nH]1	n
O=c1c(=NO)c(=O)c2ccccc12	-5.4
CC(=O)N1C(=O)/C(=C\C(=O)c2ccc(C)cc2)c2ccccc21	n
CC(=O)Nc1ccc2nc(C)sc2c1	-5.7
CC(=O)c1cnc2cc(C)nn2c1C	n
O=C(O)c1ccc2c(c1)C1C=CCC1C(c1cccc3ccccc13)N2 (stereo not drawn)	n
CCCCOC(=O)Oc1cc2oc(=O)sc2cc1Br	n
O=S(=O)(c1cccc(Br)c1)N(Cc1ccc(-c2ccccc2)cc1)Cc1ccco1	n
CCOC(=O)c1sc2nc(SCC(=O)c3ccccc3)n(Cc3ccco3)c(=O)c2c1C	n
CN(C)CC(O)Cn1c2ccc(Cl)cc2c2cc(Cl)ccc21 (stereo not drawn)	n
O=c1c2nccnc2nc(SCc2ccc(F)cc2)n1Cc1ccccc1	n
O=C(NCc1ccc2c(c1)OCO2)c1cnn(-c2cccc(F)c2)c1-n1cccc1	n
COC(=O)C1Sc2[nH]c(=O)sc2C(c2ccc(Cl)cc2)C1C(=O)OC (stereo not drawn)	n
c1ccc(-c2nnsc2-c2nc3ccccc3[nH]2)cc1	n
CCOc1ccc(C(=O)NNC(=O)OCCc2ccccc2Br)cc1	n
S=c1c2c(nc3nc[nH]n13)CCC2	-5.7
O=C(CSc1cnccc1C(F)(F)F)NCCN1CCOCC1	n
CCc1c(O)n(C2CCCCC2)c(=S)[nH]c1=O	n
CC1CN(c2cc(=O)n(-c3ccc(Cl)cc3)c(=O)[nH]2)CC(C)O1 (stereo not drawn)	-4.1
CCCCn1c(=O)c2oc3ccccc3c2n(Cc2cccc(Cl)c2)c1=O	n
O=C(O)c1c(F)cccc1I	-2.93
O=c1c(N2CCN(c3ccccc3)CC2)csc2ccccc12	n
SMILES	CapD inh
O=C(NC1CCCC1)c1cc(-c2ccc(O)cc2)on1	n
Cc1cc(/N=C/C=C2\N(C)c3ccccc3C2(C)C)n(CCC#N)n1	-4.4
CC(=O)Nc1ccccc1OCC(N)=O	n
COc1cccc(/C=C/C(=O)O)c1	n
Cc1cc(C(=O)O)ccc1-c1ccc(/C=C2\SC(=S)NC2=O)o1	-9.4
Cc1noc(/C=C/N(C)C)c1S(=O)(=O)N(CCc1ccccc1)Cc1ccccc1	-4.3
Cc1ccc(N=NN(C)C)cc1	n
COc1ccc(N=CC2=C(O)CC(c3cccs3)CC2=O)cc1 (stereo not drawn)	n
COc1ccc(Nc2nc3nonc3nc2Nc2ccc(OC)cc2)cc1	n
Cc1ccc(S(=O)(=O)c2cnc(-c3ccccn3)nc2-c2cccnc2)cc1	n
Cc1noc(/C=C/N(C)C)c1S(=O)(=O)N1CCCC(C(=O)NC2CCCCC2)C1 (stereo not drawn)	n
CC(C)n1c(NN)nc2ccccc21	n
Cc1cc(NS(=O)(=O)c2ccc(N=Cc3ccccc3O)cc2)no1	n
Nc1cc(CCCC(=O)O)sc1CCCC(=O)O	-10
Cc1ccccc1-c1noc(CCC(=O)NC(C)C)n1	n
O=C1CCc2cc(S(=O)(=O)N3CCCC3C(=O)N3CCN(c4ccc(Cl)cc4)CC3)ccc2N1 (stereo not drawn)	n
CC(=O)OCC1OC(n2ccc(=O)[nH]c2=S)C(OC(C)=O)C1OC(C)=O (stereo not drawn)	n
N#C/C(=C\C=C\c1ccco1)c1nc2c(s1)CCCC2	n
COC(=O)c1cc2occc2n1CC(=O)Nc1cc(C)cc(C)c1	n
S=C(NCc1ccccc1)N/N=C/c1ccco1	n
CCn1cc(/C=C(\NC(=O)c2ccccc2)C(=O)NCc2ccco2)c2ccccc21	n
CSC(=CC(=O)c1ccccc1F)SC	-4.1
O=C(c1sc2ccccc2c1Cl)n1ccc(-c2cccs2)n1	n
O=C1S/C(=C\c2ccc(F)cc2)C(=O)N1c1ccccc1	n
O=C(Cc1ccccc1)c1cc(O)c(O)cc1O	-7.6
SMILES	CapD inh
COc1cc2[nH]c(=S)n(C3CC3)c(=O)c2cc1OC	n
COC(=O)c1ccccc1NC(=O)c1cc(-c2ccco2)on1	n
Cc1c(C#N)sc2ccccc12	n
CCOC(=O)N1CCc2c(sc3c2c(=O)n(-c2ccccc2)c(=O)n3CC(=O)Nc2ccccc2F)C1	n
CN(C)C(=O)c1cccc2c1NC(c1ccc(Br)cc1)C1CC=CC21 (stereo not drawn)	n
Cc1ccc(Cl)cc1-n1c(=O)cc(N2CC(C)OC(C)C2)[nH]c1=O (stereo not drawn)	n
CNc1cc(F)nc(NC)n1	n
